Results filed as inconclusive are left out. A call without a number means that no potency is given here. Active and inactive are the calls of the source. Calls follow the shape of the dose curve; as a rule, active = well fitted activation curve with a large enough effect; inconclusive = small, poorly fitted or top-dose-only effect; inactive = flat fitted curve, though single readings scatter.

The nature of the experiment: Primary redox qHTS assay for identification of artifact compounds. (AID 1845223). The following applies: Amplex Red/HRP redox cycling with DTT, fluorescence; series mostly up to 53.8 µM. The method in brief:
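Amplex Red (25 uM) and HRP (250 mU/mL) in HBSS, with compounds for 15 min, then 250 uM DTT for 30 min, room temperature, dark. Fluorescence 525/598 nm read; normalized to DMSO and 10 uM DA3003; Hill fit.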
On to `O=C(NCCCCN1CCN(c2cccc(Cl)c2Cl)CC1)c1cc2ccccc2s1`, for which the Potency result is “inactive”. In the case of `CC(=O)NC(C)c1cnc(-c2cnc(Oc3ccc(OC(C)C)cc3)s2)s1` (stereo unspecified), the Potency result was “inactive”. Still for that read-out and setting: the same measure for `CC(C)c1cc(-c2ccc(F)c3ccccc23)nc(N)n1`: “inactive”; for `CCCC(=O)C1(c2ccccc2)CCN(C(=O)[C@@H](Cc2ccc(OC)cc2)NC(=O)[C@@H](N)Cc2cncn2C)CC1`: “inactive”; for `Cc1[nH]c(/C=C2\C(=O)Nc3cc(-c4ccccc4)ccc32)c(C)c1CCC(=O)O`: “inactive”. On the same count and under the same terms, for `C=C(C=O)[C@]1(O)C[C@@]2(C)C(=CC1=O)C=C[C@H](OC(=O)/C=C/C=C/[C@H](C)CC)[C@@H]2C` the value was “inactive”; for `S=C(c1ccc(-c2ccc(Cl)c(Cl)c2)o1)N1CCCCC1`, “inactive”; for `CC1(C(=O)Nc2ccc(F)nc2)CCCN1c1nc(Nc2cc(C3CC3)[nH]n2)c2cccn2n1` (stereo unspecified), “inactive”. On the same count and under the same terms, for `Oc1cccc(C2NC(=S)Nc3cccc(F)c32)c1` (stereo unspecified) the value was “inactive”; for `C[C@@H]1C[C@H](C)CN(CCC(=O)Nc2ccc(Br)cc2)C1`, “inactive”. On to `CC(CCC1(O)OC2CC3C4CC=C5CC(O[C@@H]6O[C@H](CO)[C@@H](O[C@@H]7O[C@@H](C)[C@H](O)[C@@H](O)[C@H]7O)[C@H](O)[C@H]6O[C@@H]6O[C@@H](C)[C@H](O)[C@@H](O)[C@H]6O)CCC5(C)C4CCC3(C)C2C1C)CO[C@@H]1O[C@H](CO)[C@@H](O)[C@H](O)[C@H]1O` (stereo partly specified), for which the redox activity (% of DA3003) is 12.7% [at 11.5 µM] (inactive). `CCC(C)/C=C(C)/C=C/C1=CC2=C(Cl)C(=O)C(C)(OC(C)=O)C(=O)C2(O)C(OC)O1` (stereo unspecified): the Potency result is “inactive”. Take `FC(F)(F)c1ccccc1-c1cc(C(F)(F)F)c2nc(C3=NOC4(CCCCC4)C3)[nH]c2c1`: the Potency result was “inactive”.

Take `COc1ccc2cc3c(NC(=O)c4ccco4)nn(C)c3nc2c1`: the Potency result was “inactive”.

For `CCC(C)C(=O)Oc1cc(C)ccc1C1(COC(=O)C(C)C)CO1` (stereo unspecified), the Potency entry is “inactive”.

For `O=C([C@@H]1CCCN(c2ccc3[nH]c(C4(n5cc(Cl)cn5)CC4)nc3n2)C1)N1CCCC1`, the Potency entry was “inactive”. On the same count and under the same terms, for `COC(=O)C[C@H]1[C@]2(C)C3=C(C)[C@H](c4ccoc4)C[C@H]3O[C@@H]2[C@H](O)C2[C@](C)(C(=O)OC)C=CC(=O)[C@@]21C` (stereo partly specified) the value was “inactive”; for `CC(=O)OC(C)(C)/C=C/C(=O)C(C)(O)C1C(O)CC2(C)C3CC=C(C(C)(C)C(=O)O)C(CC(=O)O)C3(C)C(=O)CC12C` (stereo unspecified), “inactive”; for `Cc1nc2ccc(CN(C)c3ccc(C(=O)NC(CCC(=O)O)C(=O)O)s3)cc2c(=O)[nH]1` (stereo unspecified), “inactive”. Turning to `COc1cc(OC)c(NC(=O)c2ccc(Cc3cc4c(cc3C)C(C)(C)CCC4(C)C)o2)c(OC)c1`, the Potency entry is “inactive”. On the same count and under the same terms, the same measure for `C=C1C(=O)O[C@@H]2C[C@]3(C)[C@@H](CCC(C)O)[C@@H]3C[C@H]12` (stereo partly specified): “inactive”; for `COC(=O)C(Cc1ccc(OCCn2c(=O)sc3cc(C(=O)c4ccccc4)ccc32)cc1)C(=O)OC`: “inactive”. On the same count and under the same terms, the same measure for `Cc1ccnn1-c1ccc(C(=O)N2CCN(S(=O)(=O)c3ccc(Cl)c(C(F)(F)F)c3)CC2)cc1`: “inactive”.

On to `C=C1CC[C@@H](O)[C@]2(C)CC[C@H]3C(=C)C(=O)O[C@@H]3[C@@H]12`, for which the Potency entry was “inactive”.

On to `C[C@@H]1C[C@H]2O[C@@]3(O[C@@H]2C(C)(C)O)C(O)[C@@]2(C)C4CCC5C(C)(C)[C@@H](O[C@H]6OC[C@H](O)[C@@H](O)[C@@H]6O)CC[C@@]56C[C@@]46CC[C@]2(C)C13` (stereo partly specified), for which the Potency result is “inactive”. With `COc1cc2c(c(OC)c1CC=C(C)C)C[C@H](c1ccc(O)c(CC=C(C)C)c1O)CO2`, the Potency entry is “inactive”.

`CC1=CC2/C=C(\C)CCC(O)C/C=C/C(=O)OC23C(=O)NC(CC(C)C)C3C1C` (stereo unspecified): the Potency result was “inactive”. `N#Cc1cc(-c2ccnc(Nc3ccc(N4CCOCC4)cc3)n2)ccc1OC1CCOCC1`: the Potency result was “inactive”.

Regarding `COc1cc2nc(C3CC3)nc(N3CCN(c4ccccc4OC)CC3)c2cc1OC`, the Potency result was “inactive”. Still for that read-out and setting: for `Cc1nc(C#Cc2ccnc(Cl)c2)c(C)n1-c1ccc(F)cc1` the value was “inactive”; for `C=CCC1=C[C@]2(OC)[C@H](C)[C@@H](c3ccc4c(c3)OCO4)O[C@]2(OC)CC1=O`, “inactive”. On the same count and under the same terms, the same measure for `CCOc1ccc(Cc2nc(-c3c(C)nc4ccccn34)cs2)cc1`: “inactive”. For the molecule `O=C1COc2nccc(-c3ccccc3F)c2CN1Cc1cc(C(F)(F)F)cc(C(F)(F)F)c1`, the Potency entry was “inactive”.

Take `Cc1[nH]c2ccccc2c1CCNC(=O)c1cccs1`: the Potency result is “inactive”. On the same count and under the same terms, for `CC(C)c1ccc(NC(=O)c2cccs2)c(-c2nc3ccccc3[nH]c2=O)c1` the value was “inactive”.

Turning to `CC(C)c1ccccc1OC(=O)NCCc1ccc2ccccc2c1`, the Potency result was “inactive”.
